Drawing on PubChem BioAssay AID2551 (National Center for Advancing Translational Sciences (NCATS), 2010), this text covers Potency and activity change, negative = inhibition for 69 compounds.

Among all 310,000 compounds or so, about 17,000 (5.5%) were called active. About 11% were inconclusive and are not listed. The list comes from a sample in which actives are over-represented; it also holds similar structures and randomly drawn compounds. A call without a number means that no potency is given here. Unmarked numbers belong to inactive results. Calls follow the shape of the dose curve; as a rule, active = well fitted inhibition curve with a large enough effect; inconclusive = small, poorly fitted or top-dose-only effect, or effect the other way; inactive = no such curve, though single readings can be large or run the other way.
Potency is read from the fitted curve at half-maximal effect.

Nuclear receptor ROR-gamma (Mus musculus), sequence (P51450 whole entry, looked up, the tested form may be a part): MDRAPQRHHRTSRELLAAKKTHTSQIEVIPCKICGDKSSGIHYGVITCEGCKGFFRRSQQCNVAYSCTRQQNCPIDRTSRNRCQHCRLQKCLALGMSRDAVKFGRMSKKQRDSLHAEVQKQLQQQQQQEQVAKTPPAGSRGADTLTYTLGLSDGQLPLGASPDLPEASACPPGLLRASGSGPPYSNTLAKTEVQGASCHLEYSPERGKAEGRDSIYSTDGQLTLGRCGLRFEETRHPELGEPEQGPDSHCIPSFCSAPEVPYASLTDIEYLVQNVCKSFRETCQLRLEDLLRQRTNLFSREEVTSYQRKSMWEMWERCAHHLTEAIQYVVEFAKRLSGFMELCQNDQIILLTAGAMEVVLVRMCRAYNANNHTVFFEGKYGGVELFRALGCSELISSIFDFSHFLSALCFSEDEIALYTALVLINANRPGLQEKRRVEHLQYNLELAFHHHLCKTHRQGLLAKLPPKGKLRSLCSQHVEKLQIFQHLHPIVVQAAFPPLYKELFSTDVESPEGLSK

For the test, the target named is Nuclear receptor ROR-gamma (Mus musculus) (UniProt P51450). The test can be described thus: qHTS for inhibitors of ROR gamma transcriptional activity. Also: nearly all actives have a fitted effect of over 60% in size. As to conditions: Drosophila S2 Gal4-RORgamma UAS-luciferase reporter, 20 h; series mostly up to 53.6 µM. The essentials:
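Drosophila S2 cells stably expressing Gal4-DBD/mouse RORγ fusion under metallothionein promoter plus UAS-luciferase; compound 1 h, then 700 uM CuSO4 induction for 20 h at ambient temperature; inhibition read as reduced luminescence.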
Take `CC(=O)N1CCc2cc(S(=O)(=O)NC3CCCCC3)ccc21`: the Potency result is “inactive”.

`CC(=O)Nc1ccc(NC(=O)COc2ccc(-c3ccccc3)cc2)cc1`: the Potency entry is “inactive”.

In the case of `Cc1oc2c(c1C(=O)N1CCOCC1)C(=O)c1ccccc1C2=O`, the Potency was 3.98 µM (active).

As for `FC(F)(F)c1cccc(N/N=C/c2ccccc2)c1`, the Potency result was “inactive”.

Turning to `COc1ccc(OC)c(CCNC(=O)c2nn(C)c3c2CS(=O)(=O)c2ccccc2-3)c1`, the Potency entry was “inactive”.

Take `COc1ccccc1S(=O)(=O)c1c(C)cc(C)[nH]c1=O`: the Potency entry is “inactive”.

Take `CC1=C(C(N)=O)C(c2ccc(Br)cc2)n2ncnc2N1` (centres undefined): the Potency result was “inactive”.

With `CCc1ccc2[nH]c(=O)c(Cc3ccccc3)c(O)c2c1`, the Potency result was “inactive”.

`CCOC(=O)N1CCN(C(=S)Nc2ccc(C)cc2C)CC1`: the Potency entry is “inactive”.

In the case of `CCC(C)NC(=O)CCCc1ccccc1` (centres undefined), the Potency result is “inactive”.

For `COC(=O)c1c(C)[nH]c(C(=O)NCCc2ccc(S(N)(=O)=O)cc2)c1C`, the Potency entry was “inactive”.

With `COCCOC(=O)C1=C(C)NC(=O)NC1c1cc2c(cc1Br)OCO2` (centres undefined), the Potency entry is “inactive”.

For the compound `CCCCc1ccc(NC(=S)NCCCN2CCOCC2)cc1`, the Potency was 10 µM (active).

Regarding `C=CCNC(=O)c1ccc(C)c(Br)c1`, the activity change, negative = inhibition was 5.36% [at 0.365 µM].

`COC(=O)c1ccc(COC(=O)c2cnc(Cl)c(Cl)c2)cc1`: the Potency result is “inactive”.

For `COc1ccc(NC2CCCN(C(=O)c3ccncc3)C2)cc1` (centres undefined), the Potency entry is “inactive”.

For `Cc1n[nH]c(=O)n1-c1ccc(C(C)C)cc1`, the Potency result is “inactive”.

With `COC(=O)c1cc(-c2cccs2)nc2ccccc12`, the Potency result is “inactive”.

Turning to `COc1ccc(Cc2nnc(NC(=O)c3ccc(OC)cc3OC)s2)cc1`, the Potency result is “inactive”.

For the compound `NC(=O)C1CCCN(CC(=O)N2CCN(c3ccccc3)CC2)C1` (centres undefined), the Potency entry was “inactive”.

Regarding `COc1ccc(-c2ccc(CNCCCN3CCOCC3)o2)cc1Cl`, the Potency entry was “inactive”.

Regarding `Cn1c(C(=O)N2CCCC(C(=O)NCc3ccccc3)C2)cc2sccc21` (centres undefined), the Potency entry is “inactive”.

In the case of `C=CCn1c(SCC(=O)NC23CC4CC(CC(C4)C2)C3)nc(O)cc1=O`, the Potency result was “inactive”.

For `COc1ccc(-c2noc(C(C)NS(=O)(=O)c3ccc(NC(C)=O)cc3)n2)cc1` (centres undefined), the Potency entry is “inactive”.

Consider `COc1ccc(-c2nnc3n2CCCCC3)cc1`, for which the Potency entry is “inactive”.

Consider `CCOc1c(CNCc2ccc(C(=O)O)cc2)cccc1OC`, for which the Potency result is “inactive”.

With `Fc1ccc(NC(=S)N2CCc3[nH]c4ccccc4c3C2)cc1`, the Potency entry is “inactive”.

In the case of `COc1ccc(/C=C(\C#N)c2c[nH]c3ccccc23)cc1`, the Potency entry was “inactive”.

`CSc1ccc(NC(=O)/C=C/C(=O)O)cc1`: the Potency is 0.0794 µM (active).

In the case of `Cc1cc(OCC(=O)NCC(O)c2ccccc2)c2c(C)c(C)c(=O)oc2c1` (centres undefined), the Potency result was “inactive”.

Turning to `Cc1ccc(C)c(OCc2cc(C(=O)N3CCN(c4cnccn4)CC3)no2)c1`, the Potency entry was “inactive”.

As for `COc1ccc2c(c1)SC(C)CC2=O` (centres undefined), the Potency entry was “inactive”.

Take `Cc1onc(-c2ccccc2)c1C(=O)N1CCOCC1`: the Potency entry is “inactive”.

Take `CC(c1ccco1)N(C(=O)Nc1ccccc1)C1CCCCC1` (centres undefined): the Potency result is “inactive”.

As for `CC(=O)OC(C(=O)NC1CCCCC1)c1ccccc1` (centres undefined), the activity change, negative = inhibition was -6.92% [at 10 µM].

On to `COc1cccc(-n2c(=S)[nH]c3c(oc4ccccc43)c2=O)c1`, for which the Potency was 7.08 µM (active).

Regarding `CCOC(=O)NN1C(=O)c2ccccc2NC1c1ccccc1O` (centres undefined), the Potency was 11.2 µM (active).

Consider `Cc1[nH]n(-c2ccccc2)c(=O)c1N=Nc1ccccc1C(=O)N1CCCCC1`, for which the Potency entry is “inactive”.

Consider `CC(C)(C)c1ccc(C(CC(=O)O)NS(=O)(=O)Cc2ccccc2)cc1` (centres undefined), for which the Potency result is “inactive”.

Take `Cc1cc(C)nc(Nc2n[nH]c(-c3ccccc3N)n2)n1`: the Potency was 10 µM (active).

As to `CCOC(=O)c1cc2ccccc2n1CC(=O)c1ccccc1`, the Potency result was “inactive”.

With `Cc1cccc(OCC(=O)NC(=S)Nc2ccccc2N2CCOCC2)c1`, the Potency is 11.2 µM (active).

Regarding `COc1ccccc1N1CCN(C(=O)c2cc(=O)c3cc(C)ccc3o2)CC1`, the Potency entry was “inactive”.

Regarding `S=c1[nH]nc(-c2cc(-c3ccccc3)n[nH]2)n1/N=C/c1c2ccccc2cc2ccccc12`, the Potency was 7.94 µM (active).

Regarding `CC(=O)NCCC(=O)Nc1nc(-c2ccc3c(c2)OCCO3)cs1`, the Potency entry is “inactive”.

With `O=C(O)CCn1c(O)c(C=C2N=c3ccccc3=N2)sc1=S`, the Potency was 0.794 µM (active).

Consider `CC(C)Oc1ccc(CCc2n[nH]c(=S)n2Cc2ccccc2)cc1`, for which the Potency was 3.16 µM (active).

For `Cc1nnc(NC(=O)CSc2nccn2-c2cccc(C)c2C)s1`, the Potency was 10 µM (active).

In the case of `O=C(O)c1ccc2c(c1)C(=O)N(c1ccc(/C=C/C(=O)c3ccccc3)cc1)C2=O`, the Potency entry is “inactive”.

Turning to `CC(C)C[C@H](NC(=O)C1CCC(CNC(=O)[C@@H]2CCCN2C(=O)OC(C)(C)C)CC1)C(=O)O` (some centres undefined), the Potency result was “inactive”.

As for `O=C(CCc1nnc(Cc2ccc3c(c2)OCO3)o1)NCCc1ccccc1Cl`, the Potency result was “inactive”.

Take `CC(N=Cc1nc(-c2ccccc2)oc1O)c1ccccc1` (centres undefined): the Potency result was “inactive”.

For `COCCn1c(N)c(NCc2ccccc2)c(=O)[nH]c1=O`, the Potency result was “inactive”.

As for `O=C(CN1C(=O)c2ccccc2C1=O)NCc1ccc(C(=O)O)cc1`, the Potency result was “inactive”.

On to `Clc1ccc(-c2nnc(-c3ccccc3)nc2N2CCSCC2)cc1`, for which the Potency entry is “inactive”.

Turning to `CC(=O)Nc1ccc(C(=O)Nc2nc(-c3cc(C)n(Cc4ccccc4)c3C)cs2)cc1`, the activity change, negative = inhibition was 3.29% [at 10 µM].

In the case of `Cc1nc2ccccc2c(C)c1C(=O)c1ccc(F)cc1`, the Potency entry was “inactive”.

As to `Cc1c(NC(=O)CSc2cccc3cccnc23)c(=O)n(-c2ccccc2)n1C`, the Potency was 7.94 µM (active).

Take `CC(=O)Nc1ccc(S(=O)(=O)N(C)c2nc3ccccc3nc2Cl)cc1`: the Potency result is “inactive”.

Take `CC(C)c1ccc2c([Si](C)(C)C)c3c(nc2c1)-c1cccc(=O)n1C3`: the Potency entry is “inactive”.

Turning to `CSc1ccccc1NC(=O)CN(C)CC(=O)Nc1ccc(Cl)cc1[N+](=O)[O-]`, the Potency was 11.2 µM (active).

`O=C(Nc1ccccc1-c1ccccc1)c1ccccc1[N+](=O)[O-]`: the Potency result is “inactive”.

Regarding `CC/C(=N\NC(=S)NC(C)C)c1ccc(OC(F)F)cc1`, the Potency is 0.562 µM (active).

As to `O=C(N/N=C/C=C/c1ccccc1)C1CC1(c1ccccc1)c1ccccc1` (centres undefined), the Potency is 8.91 µM (active).

On to `CCn1c(C(O)c2cc(OC)ccc2OC)nc2ccccc21` (centres undefined), for which the Potency result was “inactive”.

Consider `COc1ccccc1Cn1c(CO)nc2ccccc21`, for which the Potency entry is “inactive”.

On to `Cc1ccc2c(c1)N(S(=O)(=O)c1cc(-c3cc(C)no3)ccc1C)CCO2`, for which the Potency result was “inactive”.

As for `Cc1ccc(C(=O)Oc2ccc(C(=S)N3CCOCC3)cc2)cc1`, the Potency result was “inactive”.

For the compound `COc1ccc(CCn2c(-c3ccco3)nc3nc4ccccc4nc32)cc1OC`, the activity change, negative = inhibition is -7.43% [at 10 µM].
